# Test: probe aLefty2 binding to arrayed compounds – biochemical, biotinylated probe, 635/667 nm fluorescence, primary screen (AID 1094);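 also: score merges spot fluorescence near 667 nm with spot signal-to-noise ratio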
# Conditions: small-molecule microarray, higher = more signal
row,SMILES,composite z-score
1,O=C(O)C1=CC[C@H]2C(=O)N(c3ccccc3)C(=O)[C@@H]12,0.0694
2,C=CC[C@H](OC(=O)Nc1ccc(SC)cc1)c1ccc(O)c(F)c1,-0.106
3,COC(=O)C1(CC(C)C)C=C2C(=C(C)C(=O)C2C)CN1 (centres undefined),0.374
4,[N-]=[N+]=NCc1ccccc1C[C@]1(C(=O)N2CCCCC2)COC(c2ccc(OCCCO)cc2)=N1,0.346
5,C=C[C@H](C)[C@@H](OC(=O)Nc1ccc(SC)cc1)c1ccc(OCCO)cc1,-0.0391
6,COC(=O)Cn1c(C(=O)N(C)C)cc2c1C[C@H]1CN(C(=O)c3ccccc3)[C@@](Cc3ccccc3)(C(=O)OC)[C@@H]21,0.0022
7,O=C1c2ccccc2[C@](Cc2ccccc2I)(C(=O)NCCN2CCOCC2)[C@H](c2ccc(CO)cc2)N1Cc1ccccc1C(F)(F)F,-0.0376
8,Cc1ccc(S[C@]2(C(=O)NCCN3CCOCC3)CC(=O)N(C(C)C)[C@@H]2c2ccc(CO)cc2I)cc1,0.126
9,C=C(CCCC)C(=O)CC[C@H](OC(=O)c1ccccc1-c1ccccc1C(=O)O)c1cccc(OCCO)c1,-0.186
10,[N-]=[N+]=Nc1ccccc1C[C@@]1(C(=O)NCc2ccccc2)N=C(c2ccc(OCCCO)cc2)O[C@@H]1c1ccccc1,0.271
11,C=CCNC(=O)[C@@H]1[C@H]2C(=O)O[C@H](c3ccccc3)[C@H](c3ccccc3)N2[C@H](c2ccc(OCCO)cc2)[C@@]12C(=O)Nc1ccc(C#CC3=CCCCC3)cc12,-0.168
12,CC(C)C[C@@H]1NC(=O)[C@H]2C[C@@H](C(=O)O)[C@@H](c3cccc(OCCO)c3)N2C1=O,0.276
13,CC(C)c1ccc(NN2C(C(O)C(C)c3ccccc3)C=CC3C(=O)N(c4ccccc4)C(=O)C32)cc1 (centres undefined),0.57
14,Cc1ccc(S(=O)(=O)N2[C@@H](c3ccccc3)C(C(=O)O)=C[C@H]2C(C)(C)C)cc1,0.152
15,CCOC(=O)C1=CC[C@@H](c2ccccc2)N(S(=O)(=O)c2ccc(C)cc2)[C@@H]1C#N,0.0979
16,COCCOC(=O)N1C(=O)[C@@]2(c3cc(C#CCC(C(=O)OC)C(=O)OC)ccc31)[C@H](C(=O)N1CCc3cc(OC)c(OC)cc3C1)[C@H]1C(=O)O[C@H](c3ccccc3)[C@H](c3ccccc3)N1[C@@H]2c1ccccc1OCCO,-0.0754
17,CN(C)CCCC[C@@H]1NC(=O)[C@H]2C[C@@H](C(=O)NCCCCCCNC(=O)CS)[C@@H](c3cccc(OCCO)c3)N2C1=O,0.0141
18,COc1cc2c(cc1O)C(C)N(Cc1sc3ccccc3c1Cl)CC2 (centres undefined),0.107
19,COCCOC(=O)N1C(=O)[C@@]2(c3cc(C#CCC(C(=O)OC)C(=O)OC)ccc31)[C@H](c1ccc(O)cc1)N1[C@H](c3ccccc3)[C@H](c3ccccc3)OC(=O)[C@H]1[C@@H]2C(=O)N1CCc2cc(OC)c(OC)cc2C1,-0.103
20,CCOC(=O)C1=CCC(c2ccncc2)N(S(=O)(=O)c2ccc(C)cc2)C1 (centres undefined),-0.0585
21,COC(=O)[C@@]1(Cc2ccc(F)cc2)[C@H]2c3cc(C(=O)N4CCCC4)n(Cc4ccc(C(F)(F)F)nc4)c3C[C@H]2CN1C(=O)c1ccccc1,0.67
22,CC(C)(C)OC(=O)CC[C@@]1(C(N)=O)N=C(c2ccc(OCCCO)cc2)O[C@@H]1c1ccccc1CN=[N+]=[N-],0.669
23,C=CCNC(=O)[C@H]1[C@@H]2C(=O)O[C@@H](c3ccccc3)[C@@H](c3ccccc3)N2[C@@H](c2ccc(OCCO)cc2)[C@]12C(=O)N(C(=O)OCCOC)c1ccc(C#CCC(C(=O)OC)C(=O)OC)cc12,0.771
24,C=CCOC(=O)[C@H]1[C@@H]2C(=O)O[C@@H](c3ccccc3)[C@@H](c3ccccc3)N2[C@@H](c2ccc(OCCOC(=O)[C@@H]3C[C@@H]4C(=O)N[C@@H](Cc5ccccc5)C(=O)N4[C@@H]3c3ccc(O)cc3)cc2)[C@]12C(=O)Nc1ccc(I)cc12,-0.0666
25,CCN1C(=O)C2CC(=O)C3C(CN(S(=O)(=O)c4ccc(C)cc4)C3c3ccc(C)cc3)C2C1=O (centres undefined),-0.0176
26,C=C(C)C1CN([C@H](CO)c2ccccc2)C(=O)/C1=C\c1ccccc1 (some centres undefined),-0.0931
27,C=C(COC)C(=O)CC[C@H](OC(C)=O)c1ccc(CO)o1,-0.0963
28,COC(=O)C(CC#Cc1ccc2c(c1)[C@]1(C(=O)N2)[C@H](C(=O)NC[C@H](O)c2ccccc2)[C@H]2C(=O)O[C@H](c3ccccc3)[C@H](c3ccccc3)N2[C@@H]1c1ccc(O)cc1)C(=O)OC,-0.055
29,C=C[C@H](OC)[C@@H](O)c1ccc(OC)c(O)c1,-0.0783

# Reference: PubChem BioAssay
